Measurements taken from PubChem BioAssay (NCATS).
Results filed as inconclusive are left out. Activity calls are given as the source filed them. Unless noted, the call rests on the fitted dose curve; in most records, active means well fitted curve in the direction sought with a large enough effect; inconclusive means small, poorly fitted or top-dose-only effect, or another doubt; inactive means no such curve, though single readings can be large; an effect the other way counts as inactive or inconclusive.

Assays:
[1] = AP1 Signaling Pathway (AID 357; active means well fitted curve in either direction with a large enough effect, not every such curve was filed as active;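 further: ME-180 reporter cells stimulated with EGF at its EC50 level; on the % scale 0 is the no-effect control and ±100 the full control effect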); conditions: ME-180 AP-1-bla reporter, EGF-induced, beta-lactamase ratio, 5 h; at 7.69 µM (top of the series) unless noted
Procedure, shortened: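 AP-1-bla ME-180 cells, Opti-MEM + 0.5% dialyzed FBS, plated overnight 37 °C. Cpd titration + EC50 EGF, 5 h 37 °C. CCF4 2.5 h RT; ex 405, em 460/530 ratio → %activity, AC50.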

[2] = biological target: Cytochrome P450 1A2 (Homo sapiens) (UniProt P05177); assay: p450-cyp1a2 (AID 410; calls by dose curve;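 further: -100% = full effect of reference inhibitor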)
Procedure, shortened: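 Human CYP1A2 (20nM) demethylated Luciferin-ME at its Km (100uM) in 100mM KPO4. After 10 min compound preincubation, NADPH regeneration ran the reaction 60 min at room temperature. Luciferin was read by luminescence, normalized to 57 uM furafylline.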

[3] = NFAT Signaling Pathway (AID 444; active means well fitted curve in either direction with a large enough effect, not every such curve was filed as active;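 further: carbachol stimulus at about its EC50 of 1 µM final; on the % scale 0 is the no-effect control and ±100 the full control effect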); conditions: Jurkat NFAT-bla M1, carbachol, beta-lactamase ratio, 5 h; at 7.69 µM (top of the series) unless noted
Procedure, shortened: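 Jurkat cells carrying an NFAT-driven β-lactamase reporter and co-transfected muscarinic M1 receptor were treated with compound plus carbachol (1 uM final, an EC50 level) for 5 h at 37 °C. CCF4 loading followed for 1 h at RT; 460/530 nm ratio gave %activity.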

[4] = Stat Signaling Pathway (AID 446; active means well fitted curve in either direction with a large enough effect, not every such curve was filed as active;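 further: ME-180 cervical cancer cells given 40 pM IL-6 alongside compound; SIE-controlled beta-lactamase reporter measured as 460/530 nm FRET emission ratio; on the % scale 0 is the no-effect control and ±100 the full control effect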); conditions: ME-180 (cervical carcinoma) SIE beta-lactamase reporter, IL-6 stimulated, 5 h; at 7.69 µM (top of the series) unless noted
Procedure, shortened: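 IL-6/STAT signaling read in ME-180 cells via an SIE beta-lactamase reporter. Stimulus was 40 pM IL-6 (its AC50) for 5 hrs, so both activation and inhibition register.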

[5] = biological target: Mitogen-activated protein kinase 10 (Mus musculus) (UniProt Q61831); assay: JNK3 AlphaScreen Assay (AID 530; active means well fitted curve in either direction with a large enough effect, not every such curve was filed as active;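 further: kinase came from lysate of stimulated human HepG2 cells; signal reports phosphorylation of biotinylated GST-cJun 1-79 at Ser73 with 10 µM ATP; on the % scale 0 is the no-effect control and ±100 the full control effect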)
Procedure, shortened: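 JNK3 came from HepG2 lysates pre-activated with IL-1beta and TNF-alpha and phosphorylated biotinylated GST-cJun (1-79) at 10 uM ATP, pH 7.6, room temperature. Compounds were titrated. AlphaScreen signal used anti-phospho-cJun (Ser73) antibody.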

[6] = biological target: 3',5'-cyclic-AMP phosphodiesterase 4B (Homo sapiens) (UniProt Q07343); assay: qHTS Assay for Inhibitors of PDE-IV (AID 607; active means well fitted activation curve with a large enough effect in the main read-out, with a control signal flat, not every such curve was filed as active; further: % of control where 0% means no effect)
Procedure, shortened: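 Live HEK293 cells with a modified cyclic nucleotide-gated (CNG) channel report intracellular cAMP via membrane-potential dye fluorescence (ex 535/em 590 nm). Endogenous PDE-IV was targeted. Compounds were tested at up to 22.9 uM final; RO 20-1724 100 uM served as control.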

[7] = biological target: Guanine nucleotide-binding protein G(i) subunit alpha-1 (Homo sapiens) (UniProt P63096); assay: qHTS Assay for Inhibitors of RGS12 GoLoco Motif Activity (Green Fluorophore) (AID 879);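 further: 0% = labeled peptide with Gαi1 and full inhibition = labeled peptide alone without protein; negative values mean loss of peptide binding seen as reduced polarization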
Procedure, shortened: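 Fluorescence polarization assay: 50 nM Gαi1 with 10 nM FITC-labeled RGS12 GoLoco peptide in 10 mM Tris pH 7.5, 150 mM NaCl, 0.1 mM GDP, 0.05% NP40, 10 min at room temperature with compound.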

[8] = qHTS Assay for Identification of Small Molecule Antagonists for NFkB Signaling Pathway (AID 895; active means well fitted inhibition curve with a large enough effect in the signal ratio, with a control signal flat, not every such curve was filed as active; the % refers to the signal ratio; further: on the % scale 0 is the no-effect control and ±100 the full control effect)
Procedure, shortened: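 NFkB-bla ME-180 cervical carcinoma cells with beta-lactamase reporter under NFkB response element; compounds added, then TNF alpha at 10 pM final (EC50), 5 h at 37 C. LiveBLAzer substrate 2 h, room temperature; emission 460/530 nm at 405 nm excitation.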

[9] = qHTS Assay for Identification of Small Molecule Agonists for Thrombopoietin (TPO) Signaling Pathway (AID 917); further: on the % scale 0 is the no-effect control and ±100 the full control effect
Procedure, shortened: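 Activators of TPO signaling were sought in murine Ba/F3 cells transfected with the human receptor, using a luciferase gene driven by the Glycoprotein IIb promoter; 24-hr compound exposure at 37 C alongside 26 pM TPO, in IL-3-free medium.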

[10] = biological target: Muscarinic acetylcholine receptor M1 (Rattus norvegicus) (UniProt P08482); assay: qHTS Assay for Antagonists of Acetylcholine Muscarinic M1 Receptor: Measurement of IP-One Response (AID 944); further: nearly all actives have a fitted effect of over 75% in size
Procedure, shortened: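 CHO cells expressing rat M1 receptor, recovered overnight, were pre-incubated 10 min with compound, then stimulated 30 min with carbachol at EC80 (200 nM) in LiCl-containing buffer, pH 7.4. IP1 accumulation was read by HTRF (620/665 nm).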

[11] = biological target: Pyruvate kinase (Leishmania mexicana) (UniProt Q27686); assay: qHTS Validation Assay for Inhibitors of Leishmania Mexicana Pyruvate Kinase (AID 945);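 further: 0% = DMSO only neutral control wells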
Procedure, shortened: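 qHTS eight-point titrations against 0.2 nM LmPYK (E451W) in imidazole buffer pH 7.2 with 0.5 mM PEP, 0.1 mM ADP; 1 h, room temperature. Readout: PKLight luminescence, normalized to neutral DMSO wells.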

[12] = biological target: Pyruvate kinase PKM (Homo sapiens) (UniProt P14618); assay: qHTS Assay for Activators of Human Muscle Pyruvate Kinase (AID 954; active means well fitted curve in the direction sought with a large enough effect, not every such curve was filed as active;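 further: 0% = uninhibited enzyme and -100% = no enzyme or full thiadiazolimine inhibition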)
Procedure, shortened: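 Enzyme was run at intermediate activity so both inhibitors and activators could be detected. ATP formed from ADP and PEP by 0.1 nM human PKM2 during a 1 h room-temperature incubation was quantified by coupled luciferase luminescence.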

[13] = biological target: alpha-glucosidase (Oryza sativa, rice) (UniProt Q653V4); assay: Counterscreen for Glucocerebrosidase Inhibitors: qHTS Assay for Rice alpha-Glucosidase at pH 5.0 (AID 997);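 further: 0% = full activity with enzyme and -100% = basal without enzyme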
Procedure, shortened: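 Rice alpha-glucosidase (4 nM final) with 400 uM 4-methylumbelliferyl-alpha-D-glucopyranoside in citrate buffer pH 5.0, 20 min at room temperature, stopped at pH 10; fluorescence 365/440 nm, compounds 0.7 nM–77 uM, AC50 from Hill fits.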

Chain of Pyruvate kinase (Leishmania mexicana) (Q27686 2-499 E452W): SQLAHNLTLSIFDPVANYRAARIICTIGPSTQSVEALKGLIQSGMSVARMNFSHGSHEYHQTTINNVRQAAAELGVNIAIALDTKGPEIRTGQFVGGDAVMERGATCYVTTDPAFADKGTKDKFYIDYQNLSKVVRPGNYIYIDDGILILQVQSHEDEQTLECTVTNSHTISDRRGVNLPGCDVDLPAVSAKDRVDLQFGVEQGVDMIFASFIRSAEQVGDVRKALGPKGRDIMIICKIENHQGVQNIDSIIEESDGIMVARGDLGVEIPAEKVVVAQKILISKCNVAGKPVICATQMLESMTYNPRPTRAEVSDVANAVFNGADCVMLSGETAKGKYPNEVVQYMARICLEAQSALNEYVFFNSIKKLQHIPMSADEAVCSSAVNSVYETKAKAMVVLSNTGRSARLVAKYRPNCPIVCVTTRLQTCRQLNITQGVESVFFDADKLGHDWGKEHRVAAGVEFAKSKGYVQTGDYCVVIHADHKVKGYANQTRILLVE
Chain of Cytochrome P450 1A2 (Homo sapiens) (P05177 whole entry, looked up): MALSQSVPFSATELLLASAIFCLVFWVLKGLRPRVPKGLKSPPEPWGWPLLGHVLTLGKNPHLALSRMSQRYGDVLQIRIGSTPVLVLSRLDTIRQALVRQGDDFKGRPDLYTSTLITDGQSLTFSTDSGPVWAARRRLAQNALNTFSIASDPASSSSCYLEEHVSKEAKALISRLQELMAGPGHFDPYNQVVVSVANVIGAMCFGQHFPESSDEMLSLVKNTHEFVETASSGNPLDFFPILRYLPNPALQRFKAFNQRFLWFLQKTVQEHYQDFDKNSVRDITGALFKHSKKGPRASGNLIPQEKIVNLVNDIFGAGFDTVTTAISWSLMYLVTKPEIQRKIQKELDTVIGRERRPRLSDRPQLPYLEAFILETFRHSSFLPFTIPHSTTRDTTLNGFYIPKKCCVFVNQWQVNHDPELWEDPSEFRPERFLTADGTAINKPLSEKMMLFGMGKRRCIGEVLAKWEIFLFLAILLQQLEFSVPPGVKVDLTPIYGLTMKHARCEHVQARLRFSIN
Chain of Pyruvate kinase PKM (Homo sapiens) (P14618 whole entry, looked up): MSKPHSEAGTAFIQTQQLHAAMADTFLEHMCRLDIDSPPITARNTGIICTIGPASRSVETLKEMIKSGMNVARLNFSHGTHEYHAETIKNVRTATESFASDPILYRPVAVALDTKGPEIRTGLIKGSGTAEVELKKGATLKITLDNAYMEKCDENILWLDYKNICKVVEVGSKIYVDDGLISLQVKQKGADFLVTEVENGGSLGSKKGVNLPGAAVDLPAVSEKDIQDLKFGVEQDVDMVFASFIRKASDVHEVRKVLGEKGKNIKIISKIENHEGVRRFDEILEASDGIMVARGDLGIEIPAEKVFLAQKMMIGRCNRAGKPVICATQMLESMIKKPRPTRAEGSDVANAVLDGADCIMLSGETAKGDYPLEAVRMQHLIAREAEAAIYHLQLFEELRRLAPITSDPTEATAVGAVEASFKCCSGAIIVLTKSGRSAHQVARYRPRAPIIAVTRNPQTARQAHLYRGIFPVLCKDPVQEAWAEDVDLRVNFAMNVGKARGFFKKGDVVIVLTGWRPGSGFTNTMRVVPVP
Chain of Guanine nucleotide-binding protein G(i) subunit alpha-1 (Homo sapiens) (P63096 whole entry, looked up): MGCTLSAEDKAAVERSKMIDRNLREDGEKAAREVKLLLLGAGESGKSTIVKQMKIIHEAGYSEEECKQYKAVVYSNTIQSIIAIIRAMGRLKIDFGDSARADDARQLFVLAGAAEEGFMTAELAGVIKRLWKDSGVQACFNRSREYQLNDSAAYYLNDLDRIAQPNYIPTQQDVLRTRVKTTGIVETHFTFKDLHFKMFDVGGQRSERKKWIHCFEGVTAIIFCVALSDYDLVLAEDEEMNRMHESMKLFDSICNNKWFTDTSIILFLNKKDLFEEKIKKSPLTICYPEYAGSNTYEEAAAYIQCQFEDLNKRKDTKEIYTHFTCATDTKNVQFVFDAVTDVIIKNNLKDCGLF
Chain of Muscarinic acetylcholine receptor M1 (Rattus norvegicus) (P08482 whole entry, looked up): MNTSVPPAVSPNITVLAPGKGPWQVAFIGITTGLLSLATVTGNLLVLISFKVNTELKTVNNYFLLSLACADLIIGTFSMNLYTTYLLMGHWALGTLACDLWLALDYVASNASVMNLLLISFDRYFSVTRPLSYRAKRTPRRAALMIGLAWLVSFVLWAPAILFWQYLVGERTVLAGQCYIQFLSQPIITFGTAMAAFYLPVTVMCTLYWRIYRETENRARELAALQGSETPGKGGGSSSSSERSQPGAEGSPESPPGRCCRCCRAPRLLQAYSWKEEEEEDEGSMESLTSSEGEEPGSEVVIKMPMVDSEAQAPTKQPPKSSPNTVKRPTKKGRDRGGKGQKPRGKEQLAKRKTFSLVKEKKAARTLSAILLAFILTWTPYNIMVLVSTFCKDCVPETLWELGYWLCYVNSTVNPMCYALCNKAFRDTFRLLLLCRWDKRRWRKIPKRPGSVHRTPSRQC
Chain of 3',5'-cyclic-AMP phosphodiesterase 4B (Homo sapiens) (Q07343 whole entry, looked up): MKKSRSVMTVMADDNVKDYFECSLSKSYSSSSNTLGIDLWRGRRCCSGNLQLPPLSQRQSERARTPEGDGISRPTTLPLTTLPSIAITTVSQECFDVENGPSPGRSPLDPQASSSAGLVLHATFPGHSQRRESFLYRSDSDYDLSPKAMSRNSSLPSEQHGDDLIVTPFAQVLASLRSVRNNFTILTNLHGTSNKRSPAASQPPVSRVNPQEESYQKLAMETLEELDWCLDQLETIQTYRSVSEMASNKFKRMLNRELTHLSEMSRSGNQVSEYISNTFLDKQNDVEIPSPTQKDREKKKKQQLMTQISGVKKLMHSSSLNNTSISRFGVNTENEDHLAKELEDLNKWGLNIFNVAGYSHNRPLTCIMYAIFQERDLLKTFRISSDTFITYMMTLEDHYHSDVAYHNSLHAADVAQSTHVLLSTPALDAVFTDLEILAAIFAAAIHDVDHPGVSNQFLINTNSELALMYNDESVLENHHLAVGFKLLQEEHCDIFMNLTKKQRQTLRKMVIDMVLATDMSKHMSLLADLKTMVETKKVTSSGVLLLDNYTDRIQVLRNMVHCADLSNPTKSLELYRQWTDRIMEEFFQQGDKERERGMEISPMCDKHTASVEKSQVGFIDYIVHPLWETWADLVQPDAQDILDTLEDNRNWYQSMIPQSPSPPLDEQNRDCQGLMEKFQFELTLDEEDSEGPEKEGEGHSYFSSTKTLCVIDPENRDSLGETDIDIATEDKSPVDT

Nc1ncnc2c1nc(Br)n2[C@@H]1O[C@H]2COP(=O)(O)O[C@@H]2[C@H]1O
inactive: activity change, negative = inhibition [1] -7.65% [at 38 µM] | Potency [2] | activity change, negative = inhibition [3] 6.13% [at 38 µM] | activity, negative = inhibition [4] 4.8% [at 38 µM] | Potency [5] | Potency [6] | outcome [7] | Potency [8] | outcome [9] | Potency [10] | outcome [11] | outcome [12] | Potency [13]
